# In all, about 310,000 compounds went through this assay and about 14,000 (4.5%) showed an effect of 50% or more. Effects have a minus sign here. Only a selection was taken, and strong results are over-represented in it overall.
# Biological target: human ether-à-go-go-related gene (hERG) potassium channel (human, UniProt Q12809)
# Experiment: primary screen, population patch clamp on CHO cells stably expressing hERG; higher = less effect of the substance
# 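Note: peak tail current of the secondary pulse compared with the same well before compound.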
# Chain of human ether-à-go-go-related gene (hERG) potassium channel (Q12809 whole entry, looked up): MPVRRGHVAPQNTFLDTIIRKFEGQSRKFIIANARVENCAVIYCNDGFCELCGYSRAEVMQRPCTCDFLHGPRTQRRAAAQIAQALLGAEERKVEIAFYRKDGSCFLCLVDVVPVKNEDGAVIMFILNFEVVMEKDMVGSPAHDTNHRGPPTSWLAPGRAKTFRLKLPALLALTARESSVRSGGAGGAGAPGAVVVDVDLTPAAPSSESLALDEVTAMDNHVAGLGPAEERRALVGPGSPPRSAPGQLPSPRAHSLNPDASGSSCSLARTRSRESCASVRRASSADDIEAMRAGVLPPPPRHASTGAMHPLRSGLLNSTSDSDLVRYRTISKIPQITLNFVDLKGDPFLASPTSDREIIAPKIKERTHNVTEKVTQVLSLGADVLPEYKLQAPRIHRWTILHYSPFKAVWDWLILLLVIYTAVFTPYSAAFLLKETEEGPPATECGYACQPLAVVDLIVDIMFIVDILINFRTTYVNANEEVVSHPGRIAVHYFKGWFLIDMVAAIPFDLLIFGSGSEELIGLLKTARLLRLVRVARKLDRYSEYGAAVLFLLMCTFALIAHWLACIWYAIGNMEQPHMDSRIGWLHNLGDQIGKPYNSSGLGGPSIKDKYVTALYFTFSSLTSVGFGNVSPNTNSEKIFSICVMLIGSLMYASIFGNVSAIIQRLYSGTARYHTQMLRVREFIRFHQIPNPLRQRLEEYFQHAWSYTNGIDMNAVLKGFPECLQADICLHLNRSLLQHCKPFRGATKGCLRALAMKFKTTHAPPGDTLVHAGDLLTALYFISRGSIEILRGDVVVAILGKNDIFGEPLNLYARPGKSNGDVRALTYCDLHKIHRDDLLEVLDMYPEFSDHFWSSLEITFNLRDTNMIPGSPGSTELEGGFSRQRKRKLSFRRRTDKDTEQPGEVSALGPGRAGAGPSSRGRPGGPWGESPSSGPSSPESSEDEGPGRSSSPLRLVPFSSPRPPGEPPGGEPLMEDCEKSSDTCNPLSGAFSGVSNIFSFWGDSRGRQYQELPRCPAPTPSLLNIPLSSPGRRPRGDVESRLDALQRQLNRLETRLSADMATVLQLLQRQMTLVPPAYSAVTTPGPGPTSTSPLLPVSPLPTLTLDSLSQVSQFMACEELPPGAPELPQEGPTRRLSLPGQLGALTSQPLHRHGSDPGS
row,Structure (SMILES),"hERG current change (%, negative = inhibition) at 10uM"
1,CN(C)S(=O)(=O)c1cccc(NC(=O)c2cccc(S(=O)(=O)N3CCc4ccccc43)c2)c1,-4.62%
2,O=C(C1=C[C@H](c2coc3ccccc3c2=O)C[C@H](OCCCCO)O1)N1CCN(Cc2ccccc2)CC1,-61.5%
3,O=C(Cc1ccc(-n2c(=O)c3ccccc3n(Cc3ccc(F)cc3)c2=O)cc1)NCC1CCCO1 (centres unmarked),-19.6%
4,O=C(C1=C[C@H](C2CC2)C[C@H](OCc2ccc(CO)cc2)O1)N1CCN(Cc2ccc3c(c2)OCO3)CC1,-57.8%
5,C/C(N)=C(/C#N)C(=O)COC(=O)C1CCN(C(=O)c2ccc(Cl)cc2)CC1,-14.3%
6,CCOC(=O)Cc1nnc(NC(=O)COc2ccc(C)cc2)s1,5.07%
7,C=C1C(=O)O[C@@H]2C[C@@H](C)[C@@H]3C=CC(=O)[C@@]3(C)[C@@H](OC(=O)CC(=O)O[C@H]3[C@@H]4C(=C)C(=O)O[C@@H]4C[C@@H](C)[C@@H]4C=CC(=O)[C@]43C)[C@H]12,-38.6%
8,Cc1ccc(SCCC(=O)NCc2ccncc2)cc1,-61.9%
9,Cc1nc2ccccc2n1C1CCN(CC(=O)NCc2ccc(F)cc2)CC1,-58%
10,Cc1ccc(C(=O)N/C(=C/c2cccs2)C(=O)N2CCCCC2)cc1,-35.4%
11,O=c1c2cc(N3CCOCC3)ccc2[nH]c(=S)n1CCCN1CCCCCC1,-17%
12,CCN(CC)CCn1c2c(c(SCC(=O)NCc3ccccc3)nc1=O)CCCC2,-31.4%
13,CCCCc1cc(=O)oc2c(C)c(OCC(=O)N3C[C@H]4C[C@@H](C3)c3cccc(=O)n3C4)ccc12,-60%
14,Nc1nc(SCc2ccc(Cl)c(Cl)c2)n[nH]1,10.4%
15,O=C(Nc1ccc([N+](=O)[O-])cc1Cl)c1cc(Cl)ccc1O,7.32%
16,CCOC(=O)c1c(C)[nH]c(C(=O)Nc2ccc(C)c(Cl)c2)c1C,10.8%
17,Cc1ccc(C(=O)OCC(=O)NCc2ccco2)cc1,-8.9%
18,CC(=O)c1ccc(NC(=O)C2=CC(c3cccs3)=NS(=O)(=O)N2C)cc1,-0.218%
19,CC(C)(C)OC(=O)CC[C@@H](C(=O)NCCCCCCCCCCC(=O)N1CCN(C(=O)OC(C)(C)C)CC1)n1cc(CCCCCNC(=O)OC(C)(C)C)nn1,4.12%
20,CC1CN(Cc2cc(=O)oc3cc(O)ccc23)CC(C)O1 (centres unmarked),-23.3%
21,O=C(CNC(=O)c1ccc(OC(F)F)cc1)Nc1cccc(S(=O)(=O)N2CCCC2)c1,-70.3%
22,COc1ccc(S(=O)(=O)N2CCC(C(=O)c3ccc4c(c3)OCCO4)CC2)cc1,-6.76%

row,Structure (SMILES),"hERG current change (%, negative = inhibition) at 10uM"
1,COc1ccc(C(=O)NC(Nc2ccc(C)cc2)C(Cl)(Cl)Cl)cc1 (centres unmarked),-0.867%
2,CSc1ccc(CN(C)CC(=O)Nc2ccccc2Br)cc1,17.3%
3,O=C(CN1CCN(Cc2ccc(F)cc2)CC1)Nc1ccccc1F,-35.2%
4,CC1CCc2nc(NC(=O)CN3CCN(c4ccccc4)CC3)sc2C1 (centres unmarked),-6.29%
5,Cc1cc(C)c(S(=O)(=O)NCC2CCC(C(=O)NCc3ccc4c(c3)OCO4)CC2)c(C)c1 (centres unmarked),-1.15%
6,COc1ccccc1NS(=O)(=O)c1cccc(NC(=O)c2ccc3ccccc3n2)c1,3.05%
7,CCOc1ccccc1C(=O)NC1CC2CCCC(C1)N2C1CC1 (centres unmarked),-19%
8,Cc1ccc(Nc2nc(=O)c3cccnc3s2)c(Br)c1,3.27%
9,O=c1c2ccccc2nc2n1C(CSCc1ccccc1)CS2 (centres unmarked),-37.1%
10,CCOc1cc(N2CCOCC2)c(OCC)cc1NC(=O)C1=NN(c2cccc(C)c2)C(=O)CC1,-3.8%
11,CN(C)S(=O)(=O)NCC1CCCN(Cc2ccc(-c3ccccc3)cc2)C1 (centres unmarked),-50.8%
12,CC(=O)N1c2ccccc2NC2=C(C(=O)CCC2)C1c1cccnc1 (centres unmarked),4.51%
13,CC(=O)c1cccc(N/C=C\c2nnnn2-c2ccc(F)cc2)c1,0.338%
14,CN(C)CC#CCOC(c1ccccc1)c1ccccc1.Cl,-16.1%
15,COC(=O)c1cc2c(ccn2C)n1C,19.5%
16,Cc1ccc(S(=O)(=O)NCc2ccccc2C)cc1,11.6%
17,N#CSc1ccc2oc(C3=NCCN3)cc2c1,0.521%
18,O=[N+]([O-])c1ccccc1-n1cnc2ccccc21,-18.2%
19,Cc1ccc(-c2nnc(N3CCN(C(=O)c4ccco4)CC3)c3ccccc23)cc1,-75.2%
20,CN(C)c1ccc(-c2nnn(CC(=O)Nc3ccccc3N3CCOCC3)n2)cc1,-15.1%
21,CC(NC(=O)C(=O)N1CCOCC1)C(c1cccs1)N1CCN(c2ccc(F)cc2)CC1 (centres unmarked),-0.955%
22,S=C(NCc1ccco1)N1CCN(Cc2ccc(Cl)cc2Cl)CC1,-36.3%

# — publication PMC4336329 (PLoS ONE, 2015)
